# Experiments:
# Test in all cases: DAPPL (digital affinity profiling via proximity ligation, sequencing); 10 mM Tris-HCl pH 7.5, 50 mM NaCl, 1 mM DTT, 4% glycerol, room temperature, 30 min; GST-TFs on glutathione beads, 16-mer random dsDNA library, 0.1% formaldehyde crosslink after washing; high values mean tight binding
# Conditions in all cases: protein: recombinant; tags: N-terminal GST; dsDNA, one strand shown
# FLI1 = biological target: T1, FLI1 (Homo sapiens, UniProt Q01543 1-452)
# T1 sequence: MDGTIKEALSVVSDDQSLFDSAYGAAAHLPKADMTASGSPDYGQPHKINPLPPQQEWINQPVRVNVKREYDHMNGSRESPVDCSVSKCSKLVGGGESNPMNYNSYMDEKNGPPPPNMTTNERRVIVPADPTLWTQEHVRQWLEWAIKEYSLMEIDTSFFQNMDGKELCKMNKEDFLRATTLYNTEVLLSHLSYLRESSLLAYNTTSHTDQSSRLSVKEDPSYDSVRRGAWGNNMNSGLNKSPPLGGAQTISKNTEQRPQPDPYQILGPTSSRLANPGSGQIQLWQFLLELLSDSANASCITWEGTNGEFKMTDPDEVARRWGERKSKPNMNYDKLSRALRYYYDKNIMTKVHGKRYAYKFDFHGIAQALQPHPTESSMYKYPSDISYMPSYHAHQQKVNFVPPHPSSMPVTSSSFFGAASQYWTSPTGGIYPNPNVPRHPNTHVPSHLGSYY
# Procedure, shortened: (§1)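 Human transcription factors were made in yeast as GST fusions, captured on glutathione beads and barcoded with DNA. With a tag-only sample included, the pool was incubated with 200 nmole of a random double-stranded 16-mer DNA library in Tris/NaCl/DTT/glycerol buffer at room temperature for 30 min, then crosslinked with 0.1% formaldehyde after washing, ligated by proximity, amplified and sequenced. For binding signal, each hexamer's read frequency for a factor is divided by its frequency for the tag-only sample.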
# ELK1 = biological target: T2, ELK1 (Homo sapiens, UniProt P19419 1-428)
# T2 sequence: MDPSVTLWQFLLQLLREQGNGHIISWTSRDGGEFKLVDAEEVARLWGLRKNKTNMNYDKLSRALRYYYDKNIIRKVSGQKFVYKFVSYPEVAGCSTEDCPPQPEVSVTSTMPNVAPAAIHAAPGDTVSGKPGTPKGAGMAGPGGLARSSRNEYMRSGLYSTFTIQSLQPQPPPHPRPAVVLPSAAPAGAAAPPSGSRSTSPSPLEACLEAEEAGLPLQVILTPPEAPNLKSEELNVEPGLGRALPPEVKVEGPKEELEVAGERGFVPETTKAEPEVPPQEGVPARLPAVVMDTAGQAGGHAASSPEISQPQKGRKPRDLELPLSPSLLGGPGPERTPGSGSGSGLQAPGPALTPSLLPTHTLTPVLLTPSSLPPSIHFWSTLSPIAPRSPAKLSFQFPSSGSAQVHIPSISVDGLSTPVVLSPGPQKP
# Procedure, shortened: as §1
# GABPA = biological target: T3, GABPA (Homo sapiens, UniProt Q06546 1-454)
# T3 sequence: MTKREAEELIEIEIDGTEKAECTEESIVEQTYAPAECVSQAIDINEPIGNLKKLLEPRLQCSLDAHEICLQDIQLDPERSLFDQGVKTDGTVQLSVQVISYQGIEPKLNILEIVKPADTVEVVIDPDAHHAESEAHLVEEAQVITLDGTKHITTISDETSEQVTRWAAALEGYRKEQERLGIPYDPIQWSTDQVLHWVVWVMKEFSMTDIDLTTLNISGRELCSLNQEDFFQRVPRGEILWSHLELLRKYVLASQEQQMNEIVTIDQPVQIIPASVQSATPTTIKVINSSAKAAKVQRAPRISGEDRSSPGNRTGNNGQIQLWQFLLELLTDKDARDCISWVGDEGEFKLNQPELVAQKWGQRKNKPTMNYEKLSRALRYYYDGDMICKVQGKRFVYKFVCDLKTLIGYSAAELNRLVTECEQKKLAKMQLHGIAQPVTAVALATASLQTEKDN
# Procedure, shortened: as §1
# ERG = biological target: T4, ERG (Homo sapiens, UniProt P11308 1-479)
# T4 sequence: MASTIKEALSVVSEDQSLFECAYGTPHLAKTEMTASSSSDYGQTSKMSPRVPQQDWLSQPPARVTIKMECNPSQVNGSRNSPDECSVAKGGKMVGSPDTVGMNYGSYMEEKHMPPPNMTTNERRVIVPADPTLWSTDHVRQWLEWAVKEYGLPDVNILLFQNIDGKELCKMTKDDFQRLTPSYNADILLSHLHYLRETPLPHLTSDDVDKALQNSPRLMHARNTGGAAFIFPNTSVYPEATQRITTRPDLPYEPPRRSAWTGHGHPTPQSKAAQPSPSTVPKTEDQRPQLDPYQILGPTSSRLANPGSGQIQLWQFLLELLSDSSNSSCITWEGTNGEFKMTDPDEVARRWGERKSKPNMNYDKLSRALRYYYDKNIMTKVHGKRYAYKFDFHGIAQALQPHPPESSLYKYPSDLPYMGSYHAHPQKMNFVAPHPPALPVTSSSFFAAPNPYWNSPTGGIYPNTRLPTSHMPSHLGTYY
# Procedure, shortened: as §1
# ELF1 = ELF1 (Homo sapiens, UniProt P32519 1-619)
# Procedure, shortened: as §1
# EHF = biological target: T5, EHF (Homo sapiens, UniProt Q9NZC4 1-300)
# T5 sequence: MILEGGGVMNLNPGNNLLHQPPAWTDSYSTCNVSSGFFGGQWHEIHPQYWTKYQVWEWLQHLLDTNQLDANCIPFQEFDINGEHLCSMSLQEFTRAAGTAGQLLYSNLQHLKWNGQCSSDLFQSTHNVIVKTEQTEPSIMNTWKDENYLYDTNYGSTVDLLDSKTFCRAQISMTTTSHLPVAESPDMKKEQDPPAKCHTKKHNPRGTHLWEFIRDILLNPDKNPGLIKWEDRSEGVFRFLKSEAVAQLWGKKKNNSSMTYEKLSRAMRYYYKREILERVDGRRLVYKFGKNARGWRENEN
# Procedure, shortened: as §1
# SPI1 = SPI1 (Homo sapiens, UniProt P17947 1-270)
# Procedure, shortened: as §1
# SPIB = SPIB (Homo sapiens, UniProt Q01892 1-262)
# Procedure, shortened: as §1
# ELK3 = biological target: T6, ELK3 (Homo sapiens, UniProt P41970 1-407)
# T6 sequence: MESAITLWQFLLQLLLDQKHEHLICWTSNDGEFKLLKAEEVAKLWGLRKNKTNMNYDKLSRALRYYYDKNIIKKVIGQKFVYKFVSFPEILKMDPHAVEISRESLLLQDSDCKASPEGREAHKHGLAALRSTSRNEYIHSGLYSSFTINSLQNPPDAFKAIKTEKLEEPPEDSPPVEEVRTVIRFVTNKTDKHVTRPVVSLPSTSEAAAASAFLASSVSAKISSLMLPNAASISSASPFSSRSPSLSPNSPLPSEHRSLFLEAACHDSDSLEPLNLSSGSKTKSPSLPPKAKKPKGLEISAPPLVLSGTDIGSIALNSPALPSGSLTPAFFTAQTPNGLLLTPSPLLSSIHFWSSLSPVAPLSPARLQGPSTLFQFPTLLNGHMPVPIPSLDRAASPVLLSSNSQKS
# Procedure, shortened: as §1
# Sequence of ELF1 (P32519 whole entry): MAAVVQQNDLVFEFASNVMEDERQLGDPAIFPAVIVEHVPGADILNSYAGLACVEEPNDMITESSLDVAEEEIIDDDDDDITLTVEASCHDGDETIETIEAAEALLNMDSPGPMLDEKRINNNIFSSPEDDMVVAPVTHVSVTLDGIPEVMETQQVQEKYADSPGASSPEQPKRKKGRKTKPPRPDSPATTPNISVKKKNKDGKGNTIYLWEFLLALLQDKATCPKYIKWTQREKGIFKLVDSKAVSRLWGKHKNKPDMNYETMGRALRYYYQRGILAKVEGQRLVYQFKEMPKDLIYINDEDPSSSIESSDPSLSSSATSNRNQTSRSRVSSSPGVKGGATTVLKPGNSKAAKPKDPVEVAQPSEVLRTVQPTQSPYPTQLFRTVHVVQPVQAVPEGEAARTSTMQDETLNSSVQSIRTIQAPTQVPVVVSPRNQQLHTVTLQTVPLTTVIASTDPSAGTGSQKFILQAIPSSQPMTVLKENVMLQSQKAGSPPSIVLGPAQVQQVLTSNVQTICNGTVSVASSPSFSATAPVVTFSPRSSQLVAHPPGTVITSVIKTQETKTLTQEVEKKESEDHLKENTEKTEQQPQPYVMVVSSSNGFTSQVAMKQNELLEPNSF
# Sequence of SPIB (Q01892 whole entry): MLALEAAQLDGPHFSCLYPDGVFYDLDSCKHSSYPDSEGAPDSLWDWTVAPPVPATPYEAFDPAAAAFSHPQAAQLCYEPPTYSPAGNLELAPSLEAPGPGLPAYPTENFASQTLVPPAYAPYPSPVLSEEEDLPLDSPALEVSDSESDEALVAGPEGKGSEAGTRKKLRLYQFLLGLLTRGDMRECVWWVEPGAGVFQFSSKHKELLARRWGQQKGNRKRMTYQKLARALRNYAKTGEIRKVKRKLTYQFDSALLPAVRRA
Sequence,binding signal (FLI1),binding signal (ELK1),binding signal (GABPA),binding signal (ERG),binding signal (ELF1),binding signal (EHF),binding signal (SPI1),binding signal (SPIB),binding signal (ELK3)
CGCTCG,"1.17 fold enrichment (6-mer frequency, TF over GST control)","1.08 fold enrichment (6-mer frequency, TF over GST control)","1.11 fold enrichment (6-mer frequency, TF over GST control)","1.05 fold enrichment (6-mer frequency, TF over GST control)","1.19 fold enrichment (6-mer frequency, TF over GST control)","1.04 fold enrichment (6-mer frequency, TF over GST control)","1.08 fold enrichment (6-mer frequency, TF over GST control)","1.12 fold enrichment (6-mer frequency, TF over GST control)","1.11 fold enrichment (6-mer frequency, TF over GST control)"
CAACCC,"1.15 fold enrichment (6-mer frequency, TF over GST control)","1.22 fold enrichment (6-mer frequency, TF over GST control)","1.27 fold enrichment (6-mer frequency, TF over GST control)","1.21 fold enrichment (6-mer frequency, TF over GST control)","1.24 fold enrichment (6-mer frequency, TF over GST control)","1.16 fold enrichment (6-mer frequency, TF over GST control)","1.21 fold enrichment (6-mer frequency, TF over GST control)","1.26 fold enrichment (6-mer frequency, TF over GST control)","1.21 fold enrichment (6-mer frequency, TF over GST control)"
TCCCAG,"1.05 fold enrichment (6-mer frequency, TF over GST control)","1.09 fold enrichment (6-mer frequency, TF over GST control)","1.08 fold enrichment (6-mer frequency, TF over GST control)","1.07 fold enrichment (6-mer frequency, TF over GST control)","1.08 fold enrichment (6-mer frequency, TF over GST control)","1.1 fold enrichment (6-mer frequency, TF over GST control)","1.11 fold enrichment (6-mer frequency, TF over GST control)","1.08 fold enrichment (6-mer frequency, TF over GST control)","1.11 fold enrichment (6-mer frequency, TF over GST control)"
CATATC,"1.25 fold enrichment (6-mer frequency, TF over GST control)","1.39 fold enrichment (6-mer frequency, TF over GST control)","1.26 fold enrichment (6-mer frequency, TF over GST control)","1.37 fold enrichment (6-mer frequency, TF over GST control)","1.32 fold enrichment (6-mer frequency, TF over GST control)","1.36 fold enrichment (6-mer frequency, TF over GST control)","1.3 fold enrichment (6-mer frequency, TF over GST control)","1.32 fold enrichment (6-mer frequency, TF over GST control)","1.34 fold enrichment (6-mer frequency, TF over GST control)"
TGGTAT,"1.41 fold enrichment (6-mer frequency, TF over GST control)","1.45 fold enrichment (6-mer frequency, TF over GST control)","1.29 fold enrichment (6-mer frequency, TF over GST control)","1.31 fold enrichment (6-mer frequency, TF over GST control)","1.39 fold enrichment (6-mer frequency, TF over GST control)","1.32 fold enrichment (6-mer frequency, TF over GST control)","1.39 fold enrichment (6-mer frequency, TF over GST control)","1.37 fold enrichment (6-mer frequency, TF over GST control)","1.24 fold enrichment (6-mer frequency, TF over GST control)"
CTAAAG,"1.39 fold enrichment (6-mer frequency, TF over GST control)","1.35 fold enrichment (6-mer frequency, TF over GST control)","1.45 fold enrichment (6-mer frequency, TF over GST control)","1.36 fold enrichment (6-mer frequency, TF over GST control)","1.39 fold enrichment (6-mer frequency, TF over GST control)","1.35 fold enrichment (6-mer frequency, TF over GST control)","1.3 fold enrichment (6-mer frequency, TF over GST control)","1.31 fold enrichment (6-mer frequency, TF over GST control)","1.49 fold enrichment (6-mer frequency, TF over GST control)"
TGACCA,"1.25 fold enrichment (6-mer frequency, TF over GST control)","1.32 fold enrichment (6-mer frequency, TF over GST control)","1.33 fold enrichment (6-mer frequency, TF over GST control)","1.15 fold enrichment (6-mer frequency, TF over GST control)","1.29 fold enrichment (6-mer frequency, TF over GST control)","1.33 fold enrichment (6-mer frequency, TF over GST control)","1.25 fold enrichment (6-mer frequency, TF over GST control)","1.21 fold enrichment (6-mer frequency, TF over GST control)","1.45 fold enrichment (6-mer frequency, TF over GST control)"

# From PMC7862700, “An all-to-all approach to the identification of sequence-specific readers for epigenetic DNA modifications on cytosine”
